# Most compounds without a hit are left out; they make up all but 4.8% or so of the library.
# SMARCA2 act – activators of SMARCA2 function; AID 652017; 370,000 tested, 1% active; activation, % at 9.1 µM; MG213 cells, MMTV-luciferase reporter, dexamethasone, overnight; in the data active means activation above about 7.8%
# ssDAF-12 act – activators of S. stercoralis DAF-12 nuclear receptor; AID 652126; 370,000 tested, 1% active; activation, % at 6.8 µM; HEK293 ssDAF-12/GRIP1 lit1-tk-luc reporter, luminescence; % of 3 µM dafachronic acid response;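 active means activation above the mean over all tested compounds plus 3 SD, cut at about 0.9% in these data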
# DAX1 inh-1 – NR0B1 (DAX1) inhibition. P51843. HEK293 Gal4-DAX1 luciferase reporter, luminescence. inhibition, % at 6.75 µM. 340,000 tested, 0.99% active. AID 504766;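 active means inhibition above the mean over all tested compounds plus 3 SD, cut at about 4.2% in these data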;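 further: inhibition shows as a rise in luminescence from relieved DAX1 repression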
# Target sequence (P51843 207-470 limits assumed): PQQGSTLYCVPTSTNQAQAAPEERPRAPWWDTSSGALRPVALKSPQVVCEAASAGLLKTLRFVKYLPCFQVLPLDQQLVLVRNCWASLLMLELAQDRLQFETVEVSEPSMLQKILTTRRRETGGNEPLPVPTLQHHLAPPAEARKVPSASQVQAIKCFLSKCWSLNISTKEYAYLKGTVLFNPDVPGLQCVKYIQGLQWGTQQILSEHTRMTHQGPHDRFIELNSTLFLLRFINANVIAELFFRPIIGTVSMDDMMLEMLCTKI
# DAX1 inh-2 – blocks DAX1 repression of SF-1 activated StAR promoter. inhibition, % at 6.8 µM. HEK293T StAR-luciferase reporter, SF-1/DAX-1 repression relief. AID 652010. 370,000 tested, 1.1% active;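 active means inhibition above the mean over all tested compounds plus 3 SD, cut at about 3.6% in these data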;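 further: higher inhibition means more luminescence from relief of DAX-1 repression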
# hgDAF12 agonist – hgDAF-12 agonism, primary luciferase screen | HEK293 GAL4-hgDAF12 UAS-luciferase reporter, agonist luminescence; normalized to butyrate control | activation, % at 6.8 µM | 370,000 tested, 1.8% active | AID 687014;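 active means activation above a cutoff set at the mean of all screened compounds plus 3 SD, cut at about 10% in these data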
# hcDAF12 agonist – activators of H. contortus DAF-12 nuclear receptor; HEK293 hcDAF-12 lit1-tk-luc reporter, luminescence; 0% DMSO, 100% Δ7-dafachronic acid; activation, % at 6.8 µM; 370,000 tested, 1.4% active;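 active means activation above the mean of all tested compounds plus 3 SD, cut at about 5.5% in these data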
# SMARCA2 act conf – SMARCA2 activation, confirmation screen. shares compounds with SMARCA2 act. MG213 cells, MMTV-luciferase with dexamethasone, luminescence, overnight; MG213 cells expressing E1A, Rb sequestered; DMSO wells 0%, reference activator 100%. activation, % at 9.1 µM. 3,500 tested, 30% active;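 active means activation above its plate's cutoff, the mean activation of tested wells plus 3 SD, cut at about 7.9% in these data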
# VP16 Luc act – counter-screen for SMARCA2 activators: GAL4-VP16 luciferase reporter activation. shares compounds with SMARCA2 act. HEK293 GAL4-VP16 pG5luc reporter, luciferase luminescence; scaled: DMSO wells 0%, SAHA wells 100%. activation, % at 9.1 µM. 3,500 tested, 41% active. AID 686939;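 active means activation above the solvent-only control well mean plus 3 SD, averaged across control plates, cut at about 5.2% in these data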
# A number is an active result; i = inactive; nt = not tested or not shown.
SMILES,SMARCA2 act,ssDAF-12 act,DAX1 inh-1,DAX1 inh-2,hgDAF12 agonist,hcDAF12 agonist,SMARCA2 act conf,VP16 Luc act
COC(=O)c1cc2c(c3c4cc(OC)ccc4n(S(=O)(=O)c4ccc(F)cc4)c13)C(=O)N(CC(C)C)C2,i,i,nt,i,i,i,nt,nt
C/C(=N/NC(=O)c1ccco1)c1cccnc1,8.3,i,i,i,i,i,i,i
CC(=O)N1CCN(c2ccc(N3CCN(C(C)=O)[C@@H](C)C3)c(C)c2)[C@@H](C)C1,i,i,nt,i,i,i,nt,nt
COc1ccc2c(CCNC(=O)c3ccco3)c[nH]c2c1,9.6,i,i,i,i,i,i,i
COc1ccc2c(COC(=O)c3n[nH]c4ccccc34)cc(=O)oc2c1,9.5,i,i,i,i,i,i,11
O=C(/C=C/c1ccc(Cl)cc1Cl)N1CCN(c2ccc([N+](=O)[O-])c(N3CCOCC3)c2)CC1,9.9,i,i,i,i,i,i,i
Cc1ccc(NC(=O)c2cccs2)cc1,i,i,i,i,i,i,nt,nt
CCCCCOc1ccc(C(=O)N(Cc2ccco2)C2CCS(=O)(=O)C2)cc1 (configuration not stated),8.9,i,i,i,i,i,i,i
COc1ccc(-c2cc(C#N)nc(Cl)n2)cc1,21.2,i,i,i,i,i,40.9,i
NC(=O)c1ccc(N=Cc2ccc([N+](=O)[O-])s2)cc1,8.9,i,i,i,i,i,i,i
Cc1cc(C(=O)O[C@@H]2CCC[C@]3(C(=O)N(Cc4ccccc4)c4ccccc43)[C@H]2NC(=O)CCc2ccccc2)no1,i,i,nt,i,i,i,nt,nt
CN(C)CCNc1ccc(CO)c2oc3ccc(O)cc3c(=O)c12,11,i,i,i,i,i,13,i
CCC[C@H]1[C@@H](NC(=O)c2cccc(C(F)(F)F)c2)CC[C@@]23CCCN2C(=O)CCC[C@@H]13,nt,i,nt,nt,i,i,nt,nt
CCOC(=O)c1sc(NC(=O)CSc2nnc(C(C)C)n2C)nc1C,i,i,i,i,i,i,nt,nt
Cc1ccc(CSc2ncnc3c2cnn3-c2ccccc2)cc1,i,i,i,i,i,i,nt,nt
COC(=O)/C=C1\Nc2ccc(Cl)cc2C(=O)NC1=O,i,i,nt,i,i,i,nt,nt
O=C(NCCN1CCCC1)c1ccc2c(=O)n(CCc3ccccc3)c(=O)[nH]c2c1,8.2,i,i,i,i,i,10,i
CCS(=O)(=O)Nc1ccc2c(c1)C(=O)N(C)[C@@H]1CC[C@H](CC(=O)N[C@@H]3CCN(Cc4ccccc4)C3)O[C@H]1CO2,i,i,nt,i,i,i,nt,nt
COc1ccc(C(=O)CSc2nccn2C)cc1,11,i,i,i,12,i,i,i
Cc1c(C=NNc2ccccc2)[nH]c(=O)[nH]c1=O,i,i,i,i,i,i,nt,nt
O=C(OC12CCCN(C1)/C(=C/c1cccc(Cl)c1)C2)c1ccc(F)cc1 (configuration not stated),i,i,nt,i,i,i,nt,nt
COc1ccccc1OCCOC(=O)Nc1ccccc1,i,i,i,i,i,i,nt,nt
O=C(Nc1nc2ncccn2c1-c1ccc(F)cc1)C1CC1,8.7,i,nt,i,i,i,i,i
C[C@H]1COc2cc(Br)ccc2S(=O)(=O)N1Cc1cn(Cc2ccccc2)nn1,i,i,nt,i,i,i,nt,nt
COc1ccc(C)cc1NC(=O)CSc1nnc(-c2n[nH]c3c2CCC3)n1N,i,i,nt,i,i,i,nt,nt
O=C(/C=C/c1ccccc1Cl)Nc1ccc(-c2nnc3n2CCCCC3)cc1,10,i,i,i,i,i,i,i
Cc1cc(C(=O)OCC(=O)c2ccc3c(c2)OCCO3)c(C)o1,8.1,i,i,i,i,i,i,i
CCCCCCN1CCN(C2CN(CCCC)S(=O)(=O)C2)CC1 (configuration not stated),8.7,i,nt,i,i,i,i,i

# From PubChem BioAssay
